High-throughput results (PubChem)
A selection: hits, their analogues and other compounds. The true share with any hit is near 7.9%.
HCMV inh = inhibitors of human cytomegalovirus. HFF cells, HCMV-luciferase reporter, 72 h; stronger effect = lower value. activity change, negative = inhibition, % at 57.5 µM. AID 1259415. hit rate 4.5% among 410,000; in the data active = activity change below about -60%; inconclusive = no clear call, values can overlap the other calls; inactive = above about -39%
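Screen run at 2 compound doses on HFFs infected with reporter HCMV, MOI 1 PFU/cell. Luciferase activity from cell lysates at 72 h post infection gave inhibition relative to buffer-only and Salinomycin wells.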
Marburg entry inh = inhibitors of Marburg virus binding or cell entry | Marburg virus pseudotyped entry inhibition, cell reporter | Potency, µM (top dose mostly 37.8 µM), most hits filed as inhibitors | hit rate 1.8% among 300,000 | AID 540276; calls by dose curve; tested in HEK293 cells
Lassa entry inh = inhibitors of Lassa virus binding or cell entry. Lassa virus pseudotype entry inhibition, cell reporter. hit rate 1.2% among 300,000. AID 540256. Potency, µM (series often up to 37.9 µM), actives largely listed as inhibitors; calls by dose curve; tested in HEK293 cells; also: nearly all actives have a fitted effect of over 50% in size
FMDV inh = antivirals against foot and mouth disease virus. FMDV antiviral cell-based qHTS. Potency, µM (doses to about 57.9 µM), most hits filed as inhibitors. hit rate 1.2% among 410,000; calls by dose curve; tested in HEK293T cells; also: read-out not given here; nearly all actives have a fitted effect of over 45% in size
HCV inhibitor = blocks hepatitis C virus. Potency, µM (highest dose often 41.8 µM), most hits filed as inhibitors. hit rate 3.4% among 340,000. AID 651820. Huh7.5.1 HCVcc-Cre infection, luciferase reporter, 44 h; active = well fitted inhibition curve with a large enough effect; inconclusive = small, poorly fitted or top-dose-only effect, or another doubt; inactive = no such curve, though single readings can be large or run the other way
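Luciferase read-out (15 sec integration) after a 15 min room-temperature substrate step quantifies HCVcc-Cre infection. Cells, 1,000 per well, had compound added 4 h post-plating, then virus at ~0.5 moi, and were cultured 44 h.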
Each line names hits and unclear results; the compound was inactive in the other large screens.

Cn1c(-c2cccc([N+](=O)[O-])c2)[n+](C)c2ccccc21	none (no result: Marburg entry inh, Lassa entry inh)
Cc1ccccc1-c1nc(S(=O)(=O)c2ccc(Br)cc2)c(NCc2cccnc2)o1	Marburg entry inh inconclusive, HCV inhibitor 11.2µM
CCC(C)(C)NC(=O)C(c1ccc(F)cc1)N(Cc1ccc(OC)cc1)C(=O)c1cnccn1 (stereo not drawn)	HCMV inh -66
CCc1nnc(NC(=O)C(=O)c2cc(C)n(-c3ccccc3)c2C)s1	HCMV inh inconclusive, FMDV inh inconclusive (no result: HCV inhibitor)
O=C(c1ccc(Cl)c([N+](=O)[O-])c1)N(Cc1ccc(F)cc1)C1CCS(=O)(=O)C1 (stereo not drawn)	none
COc1ccc(CCC(=O)N2CCc3c([nH]c4ccccc34)C2c2ccc(F)cc2)cc1 (stereo not drawn)	HCMV inh -80, Lassa entry inh inconclusive (no result: Marburg entry inh, HCV inhibitor)
CCCC(=O)NC(c1ccc(N(C)C)cc1)c1ccc2cccnc2c1O (stereo not drawn)	HCMV inh -98, Marburg entry inh inconclusive, Lassa entry inh inconclusive, HCV inhibitor 3.2µM
OCC(Cc1ccccc1)NCc1ccccc1C(F)(F)F (stereo not drawn)	Marburg entry inh inconclusive
CCc1ccccc1NS(=O)(=O)c1ccc2[nH]cc(C(=O)N(CC)Cc3ccccc3)c(=O)c2c1	none (no result: Marburg entry inh, HCV inhibitor)
O=C(c1cnc2ccccn2c1=O)N1CCCc2ccccc21	HCMV inh -63.8
COC(=O)N/N=C/c1cn(Cc2ccc(Cl)cc2Cl)c2ccccc12	Marburg entry inh 13µM, Lassa entry inh inconclusive, HCV inhibitor inconclusive
CCc1nc(SCc2nc3ccccc3[nH]2)c2oc3ccccc3c2n1	HCMV inh inconclusive, Marburg entry inh inconclusive, FMDV inh inconclusive, HCV inhibitor 7.9µM
Cc1oc(-c2ccccc2F)nc1CS(=O)CC(=O)NC(C)C (stereo not drawn)	Marburg entry inh inconclusive (no result: HCV inhibitor)
CCOC(=O)c1c(S(=O)(=O)N2CCC(C(=O)Nc3cccc(C#N)c3)CC2)c(C)n(C)c1C	none (no result: Marburg entry inh, HCV inhibitor)
N#Cc1cc2c(=O)n3ccccc3nc2n(-c2nnc(SCc3ccc(F)cc3)s2)c1=O	Marburg entry inh inconclusive, Lassa entry inh inconclusive (no result: HCV inhibitor)
COc1cc2c(cc1OC)CN(c1nc(-c3cccnc3)nc3ccccc13)CC2	Marburg entry inh inconclusive, Lassa entry inh inconclusive, FMDV inh 16µM, HCV inhibitor 14µM
COc1ccc(C(CC(=O)N2CCCC(C)C2)c2c(OC)cc(OC)c3c(-c4ccccc4)cc(=O)oc23)cc1 (stereo not drawn)	HCMV inh -68, HCV inhibitor inconclusive (no result: Marburg entry inh, Lassa entry inh)
O=C(CCn1cnc2onc(-c3ccc(F)cc3)c2c1=O)N1CCN(c2ccccc2F)CC1	none (no result: Marburg entry inh, HCV inhibitor)
CCc1ccccc1NC(=O)Cn1c(=O)n(CCc2ccccc2)c(=O)c2sc3ccccc3c21	none (no result: HCV inhibitor)
CCc1c(C)nc2ccc(Br)cc2c1SCCC#N	HCMV inh -83, Marburg entry inh inconclusive, Lassa entry inh inconclusive, FMDV inh inconclusive, HCV inhibitor inconclusive
O=C(NCc1ccc(F)cc1)c1ccc2c(Cl)c3c(nc2c1)CCCC3	HCMV inh -72.9, Marburg entry inh inconclusive (no result: HCV inhibitor)
CCn1c(=O)c2cc(C(=O)Nc3cc(OC)c(OC)c(OC)c3)sc2c2ccccc21	FMDV inh inconclusive (no result: HCV inhibitor)
CC(C)c1ccc(C(=O)Nc2ccc(CN3CCOCC3)cc2)cc1	HCMV inh -83, Marburg entry inh inconclusive, HCV inhibitor inconclusive
CC(=O)CCc1c(C)nc2ccc(C)cc2c1Cl	HCMV inh -80
O=S(=O)(Nc1cccc(F)c1)c1ccc2[nH]c3c(c2c1)CCCCC3	none (no result: Marburg entry inh, HCV inhibitor)
CC1CCN(C(=O)Cn2c3ccccc3c3nc4n(c(=O)c32)CCCS4)CC1	HCMV inh -61
COc1ccc(S(=O)(=O)Nc2cc3c4c(oc3c3ccccc23)CC(C)(C)CC4=O)cc1	Marburg entry inh 15µM, Lassa entry inh inconclusive, HCV inhibitor inconclusive
Cc1cccc2cc(C(c3nnnn3Cc3ccccc3)N3CCCc4ccccc43)c(=O)[nH]c12 (stereo not drawn)	HCMV inh -82.7, Marburg entry inh inconclusive (no result: HCV inhibitor)
